Compounds with a hit are over-represented: about 1% of the library has one in this group of screens.
RXFP1 agonist – agonists of human relaxin receptor RXFP1; Potency, µM (series often up to 57.5 µM), for inactives: at the top dose activation, actives largely listed as activators; 370,000 tested, 0.3% active; AID 2676; HEK293T-RXFP1 cAMP TR-FRET, 30 min; response scale: percent of porcine relaxin response, buffer zero; also: potency is read from the fitted curve at half-maximal effect; % is scaled to controls: 0 for no effect and ±100 for the full control effect; nearly all actives have a fitted effect of over 60% in size
Target sequence (Q9HBX9 whole entry, looked up): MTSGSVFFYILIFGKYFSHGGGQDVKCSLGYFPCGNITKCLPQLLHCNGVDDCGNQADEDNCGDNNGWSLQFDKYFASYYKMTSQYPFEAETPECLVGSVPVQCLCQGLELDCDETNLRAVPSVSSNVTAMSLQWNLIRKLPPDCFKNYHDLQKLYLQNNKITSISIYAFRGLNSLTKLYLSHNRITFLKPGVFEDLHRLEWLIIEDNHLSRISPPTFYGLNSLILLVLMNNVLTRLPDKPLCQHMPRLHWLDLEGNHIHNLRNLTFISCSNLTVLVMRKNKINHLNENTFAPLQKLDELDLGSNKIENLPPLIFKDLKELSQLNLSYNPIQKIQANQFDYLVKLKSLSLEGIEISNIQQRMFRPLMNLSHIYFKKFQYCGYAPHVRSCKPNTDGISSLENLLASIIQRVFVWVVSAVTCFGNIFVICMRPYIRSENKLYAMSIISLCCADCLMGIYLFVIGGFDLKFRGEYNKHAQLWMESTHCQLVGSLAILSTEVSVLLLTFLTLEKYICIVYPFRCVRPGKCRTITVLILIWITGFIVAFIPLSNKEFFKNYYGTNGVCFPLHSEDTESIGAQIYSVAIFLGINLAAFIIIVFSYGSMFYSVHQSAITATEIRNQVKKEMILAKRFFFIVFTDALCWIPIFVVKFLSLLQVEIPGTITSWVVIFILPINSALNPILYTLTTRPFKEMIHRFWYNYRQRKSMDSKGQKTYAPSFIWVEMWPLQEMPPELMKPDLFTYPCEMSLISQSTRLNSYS
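cAMP rise read by TR-FRET after 30 min, 37C compound exposure (up to 58 uM) in RXFP1-transfected HEK293 cells with Ro 20174 present. EC50 from Hill-equation fits, with 29 nM porcine relaxin as 100% and buffer as basal.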
gsp agonist – gsp mutant agonism | gsp mutant cells, cAMP HTRF, 30 min | Potency, µM (top dose mostly 76.9 µM), for inactives: at the top dose activation (cAMP increase), hits mostly activators | 340,000 tested, 0.13% active; active = well fitted activation curve with a large enough effect; inconclusive = small, poorly fitted or top-dose-only effect, or another doubt; inactive = no such curve, though single readings can be large or run the other way; cell line not stated here;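 also: phosphodiesterase inhibitor Ro 20-1724 added with compounds to block cAMP breakdown; potency is read from the fitted curve at half-maximal effect; nearly all actives have a fitted effect of over 60% in size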
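Cells stably selected in G418 were plated at 2000/well, grown 16-24 hr, then given compounds in DMSO with the PDE inhibitor […] (300 uM solution added) for 30 min at 37C; cAMP was read by HTRF.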
PTHR1 agonist – activates the human parathyroid hormone receptor PTHR1 | Q03431 | HEK293 GP2 PTHR1 cells, GloSensor cAMP luminescence, 1 h | Potency, µM (highest dose often 115 µM), for the others: at the highest dose activation, usual class: activators | 410,000 tested, 0.075% active | AID 743266; also: potency is read from the fitted curve at half-maximal effect; nearly all actives have a fitted effect of over 55% in size
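HEK-293-derived GP2 cells expressing PTHR1 and a GloSensor cAMP reporter, 3,000/well, plated overnight, given luciferin plus IBMX (each 0.5 mM as added) for 1 h at 37 °C, then compound for 1 h at 37 °C. Luminescence was read after 15 min at room temperature.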
RXFP1 antag – RXFP1 (human) relaxin receptor antagonism; Q9HBX9; HEK293-RXFP1, relaxin-stimulated cAMP HTRF, 30 min; stronger effect = lower value; activity change, negative = inhibition, % at 57.5 µM; 350,000 tested, 0.59% active; AID 1259400;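 active = activity change of -60% or lower, but not beyond a set lower limit; inconclusive = change between -60% and -40%, or beyond the set limit; inactive = change above -40%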; also: % is scaled to controls: 0 for no effect and ±100 for the full control effect
gsp antag – antagonizes gsp, the McCune-Albright syndrome mutation | gsp-mutant cells, cAMP HTRF, 30 min | AID 624288 | Potency, µM (series often up to 76.9 µM), for inactives: at the highest dose activity change, negative = inhibition, actives largely listed as inhibitors | 340,000 tested, 0.4% active; calls by dose curve; cell line not stated here;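 also: intracellular cAMP measured with PDE inhibitor Ro 20-1724 present during compound exposure; potency is read from the fitted curve at half-maximal effect; % is scaled to controls: 0 for no effect and ±100 for the full control effect; nearly all actives have a fitted effect of over 65% in size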
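HTRF cAMP measurement after 30 min RT detection following 30 min, 37C compound treatment alongside […] (added as 300 uM solution) in G418-selected cells seeded at 2000/well and grown 16–24 h.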
The depositor's hits bear a star; i = inactive; ? = inconclusive; . = no result shown; ! = not confirmed by another sample; [ ] = another dose, or the depositor's remark. Unless noted, calls follow the shape of the dose curve; as a rule, active = well fitted curve in the direction sought with a large enough effect; inconclusive = small, poorly fitted or top-dose-only effect, or another doubt; inactive = no such curve, though single readings can be large; an effect the other way counts as inactive or inconclusive.

SMILES	RXFP1 agonist	gsp agonist	PTHR1 agonist	RXFP1 antag	gsp antag
COc1cc(NC(=O)CSc2ncnc3c2cnn3Cc2ccccc2)cc(OC)c1	2%	8%	?	0	-4%
CCOC(=O)c1c(NC(=O)C(C)OC(=O)C2=COCCO2)sc2c1CCCC2 (centres undefined)	-1%	-16%	-23%	-15	22µM*
CN(C)c1ccc(N/C=C/C(=O)c2ccccc2)cc1	-3%	9%	-64%[57.5 µM]	-110*	-11%
CSc1ccc(C2C(C(=O)c3ccco3)=C(O)C(=O)N2c2nnc(SC)s2)cc1 (centres undefined)	16µM*	?	-26%	-2	-5%
COc1cc(C)c(C)cc1S(=O)(=O)Nc1cccc(-c2ccc(N3CCOCC3)nn2)c1	0%	.	-4%	-6	.
CCCOc1ccc(C2C(=O)N(C3CCCCC3)CC(=O)N2CCc2ccccc2)cc1OC (centres undefined)	4%	.	-2%	7	.
CC(Sc1cccc2cccc(C(=O)O)c12)C(=O)O (centres undefined)	-1%	-8%	0%	12	5%
CCOc1ccc(CNC(=O)c2c(C)nn(-c3ccc(F)cc3)c2-n2cccc2)cc1	4%	.	-42%	.	.
Cc1ccc(CN2CC(C(=O)Nc3cc(C)ccn3)CC2=O)cc1 (centres undefined)	0%	0%[15.4 µM]	i	-118*	-10%
O=C(O)C(Cc1ccc(O)cc1)N1C(=O)c2c(Cl)c(Cl)c(Cl)c(Cl)c2C1=O (centres undefined)	.	-34%[15.4 µM]	i	-62*	-2%
CN(CCCNC(=O)CSc1cc(=O)n(C)c2cc(Cl)ccc12)Cc1ccccc1	11%	18µM*	i	17	0%
O=C(CN1C(=O)/C(=C/c2ccccc2Cl)SC1=S)NC1C=CS(=O)(=O)C1 (centres undefined)	2%	2%	i	-61*	-15%
CCOC(=O)c1c(C)[nH]c(C(=O)COC(=O)CNS(=O)(=O)c2ccc(C)cc2)c1C	2%	-17%	-9%	-10	32µM*
CC(C)(C)c1ccc(C(=O)Nc2nnc3n2CCS3)cc1	1%	.	-27%	-8	.
CCCc1nn2c(=O)cc(COC(=O)c3ccccc3NC(=O)c3ccc(Cl)cc3)nc2s1	13%	.	25%	1	.
COc1cc(NC(c2ccccc2)c2ccccc2)cc(OC)c1OC	1%	0%[15.4 µM]	-19%	-3	11µM*
Cc1ncc([N+](=O)[O-])n1C	.	.	.	6	.
CCC(C(=O)NC(=O)NC(C)=O)c1ccccc1 (centres undefined)	.	.	.	-4	.
COc1cc(-c2cc(C(=O)Nc3ccc(S(N)(=O)=O)cc3)c3ccccc3n2)cc(OC)c1OC	2%	?	i	-11	?
N#CC(C#N)=C1NC(N)=C(C#N)C(c2ccccc2)=C1C#N	28µM*	.	.	.	.
O=C(CNS(=O)(=O)c1ccc2ccccc2c1)OCC(=O)c1ccc(Br)s1	25%	8.9µM*	i	-9	14%
CC(=O)Nc1ccc2c(c1)Cc1cc(N3C(=O)C=CC3=O)ccc1-2	.	-5%	-11%	-61*	-5%
Cc1ccc(NS(=O)(=O)c2ccc3c(c2)[C@H]2C=CC[C@H]2[C@@H](c2ccc(F)cc2)N3)cc1C	-1%	.	-29%	-17	.
Clc1ccc(-c2nnc(CSc3nnc(-c4cccs4)n3Cc3ccccc3)o2)cc1	2%	11%	-93%	17	25µM*
Cn1c2c(c(=O)n(C)c1=O)C(C(F)(F)F)(C(F)(F)F)N=C(c1ccccc1Cl)N2	1%	5%	i	-6	?
SMILES	RXFP1 agonist	gsp agonist	PTHR1 agonist	RXFP1 antag	gsp antag
CCOc1cc(/C=N/NC(=O)c2ccncc2)ccc1OC(=O)c1ccccc1	-1%	0%	-73%	-25	-12%
COc1ccc(-c2cc(-c3ccc(C)cc3)n[nH]2)c(O)c1	0%	?	-78%	10	?
CC(=O)N1CCCC1c1nc2ccccc2n1Cc1cc(C)ccc1C (centres undefined)	-5%	.	i	.	.
CSc1oc(-c2ccccc2)nc1S(=O)(=O)c1ccc(F)cc1	1%	-14%	-1%[57.5 µM]	-6	-6%
CC(=O)Nc1ccc(NC(=O)CN(C)S(=O)(=O)c2ccc3c(c2)CCC(=O)N3)cc1	0%	-71%	i	-86*	8%
COc1ccc(CC(=O)Nc2nc(-c3ccc(F)c(F)c3)cs2)cc1	-3%	0%[15.4 µM]	-34%	-32	?
CCOC(=O)c1ccc(CC(=O)c2ccc(O)cc2O)o1	-4%	15%	i	-15	8.9µM*
COc1cc(CNCc2ccccc2)c(Br)cc1OC1CCCC1	-2%	7%[15.4 µM]	i	-61*	1%
CC(C)c1ccc(-c2c(C#N)c(N)nc(SCC(=O)N3CCCCC3)c2C#N)cc1	22µM*	?	-2%[57.5 µM]	9	38%
CC12CCC(=O)N1C(C(=O)N1CCN(S(=O)(=O)c3ccccc3F)CC1)CS2 (centres undefined)	0%	-6%[15.4 µM]	i	15	8%
O=C(Nc1ccc(-c2nc3ccccc3s2)cc1)C1=COCCO1	1%	-10%	-28%	7	-6%
CC(C)Cn1c(/C=C/c2ccccc2)nc2ccccc21	4%	21%	-21%	-66*	?
CCc1ccc(S(=O)(=O)NCc2ccc3c(c2)CCN3C(=O)c2ccc(C)cc2)cc1	5%	.	-18%	7	.
Cc1ccc(NC(=S)NC2CCSc3ccccc32)cc1 (centres undefined)	1%	-7%	-30%	-62*	-7%
CCCCNC(=O)CSc1nc2cc3c(cc2c(=O)n1CCCC(=O)NCCc1ccc(OC)c(OC)c1)OCO3	1%	2%[15.4 µM]	12%	-76*!	-31%
CCc1ccc(S(=O)(=O)NCc2nc3cccnc3n2Cc2ccccc2Cl)cc1	1%	.	-41%	-11	.
O=C(N/N=C/c1ccccc1)C(=O)N/N=C/c1ccccc1	1%	?	-5%	-6	3%
COc1ccc(NC(=O)CCS(=O)(=O)c2nc(-c3cccs3)cc(C(F)(F)F)n2)cc1	3%	.	-1%	?	.
Cn1nccc1C(=O)NCc1ccc2c(c1)CCN2C(=O)c1ccc(F)cc1	3%	.	-63%	-73*	.
COc1ccc(C(=O)CSc2nnc(Cn3cnc4ccccc43)o2)cc1	4%	-13%	-41%	1	40µM*
COc1cccc(C2CC(=O)Nc3c2c(=O)n(C)c2nc4ccccc4n32)c1 (centres undefined)	4%	.	i	.	.
CCCCNC(=O)c1cnn2c(C)c(Cc3c(C)cc(C)cc3C)c(C)nc12	1%	.	-68%	-61*	.
NCCCC(N)CC(=O)NCC1NC(=O)C(CO)NC(=O)C(N)CNC(=O)C(C2CCN=C(N)N2)NC(=O)C(=CNC(N)=O)NC1=O (centres undefined)	.	.	.	-13	.
